A short description of experiment [1]: qHTS RealTime-Glo MT Cell Viability Assay in HEK293 cells - 16 hour (AID 1224872). Also: nearly all actives have a fitted effect of over 50% in size. Also: potency is read from the fitted curve at half-maximal effect. The gist of the method: (§1)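 Cells + reagent dispensed (600 cells/well, HEK293) → 5 h at 37 C/5% CO2 → 23 nL compound in DMSO pinned → 40 h at 37 C → luminescence read at 0, 8, 16, 24, 32, 40 h.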
For orientation: Quantitative high-throughput screening tests each substance at several concentrations.

Experiment [2] in a line: qHTS RealTime-Glo MT Cell Viability Assay in HepG2 cells - 8 hour (AID 1224873). Also: nearly all actives have a fitted effect of over 55% in size. Also: potency is read from the fitted curve at half-maximal effect. The gist of the method:
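Real-time viability: cells seeded at 600 per well together with NanoLuc and cell-permeant prosubstrate, compounds added after 5 h incubation. Luminescence tracked at 0, 8, 16, 24, 32 and 40 h of exposure.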

Experiment [3] is described as follows: qHTS RealTime-Glo MT Cell Viability Assay in HEK293 cells - 40 hour (AID 1224874). Also: nearly all actives have a fitted effect of over 50% in size. Also: potency is read from the fitted curve at half-maximal effect. The following applies: RealTime-Glo luminescence; max response: stronger effect = lower value. Summed up:
(§2)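 Nonlytic bioluminescent viability monitoring. HEK293 at 600 cells/well with reagent; 5 h settle; compound transfer by pintool; plates held at 37 C and read at set time points.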

The nature of experiment [4]: A CellTox Green Cytotoxicity Assay to monitor cytotoxicity in HEK293 cells - 24 hour (AID 1224875). Also: nearly all actives have a fitted effect of over 45% in size. Also: potency is read from the fitted curve at half-maximal effect. The gist of the method:
(§3)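 Cytotoxicity was tracked continuously in HEK293 cells by a DNA-binding dye excluded from viable cells. Compounds were transferred in DMSO 5 h after seeding; fluorescence was recorded at intervals up to 40 h.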

The nature of experiment [5]: A CellTox Green Cytotoxicity Assay to monitor cytotoxicity in HepG2 cells - 16 hour (AID 1224876). Also: nearly all actives have a fitted effect of over 45% in size. Also: potency is read from the fitted curve at half-maximal effect. The gist of the method: (§4)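 Real-time, homogeneous cytotoxicity readout: dead-cell DNA staining by CellTox Green in HepG2 monolayers, fluorescence measured at timed intervals up to 40 h of continuous compound exposure.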
Experiment [6] in a line: qHTS RealTime-Glo MT Cell Viability Assay in HepG2 cells - 32 hour (AID 1224877). Also: nearly all actives have a fitted effect of over 55% in size. Also: potency is read from the fitted curve at half-maximal effect. The gist of the method: (§5)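 Real-time, nonlytic viability: 600 HepG2 cells/well mixed with NanoLuc enzyme plus prosubstrate; 5 h settle, compound (DMSO) added by pintool; luminescence monitored over 40 h at 37 C.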
Experiment [7] in a line: A CellTox Green Cytotoxicity Assay to monitor cytotoxicity in HepG2 cells - 24 hour (AID 1224878). Also: nearly all actives have a fitted effect of over 45% in size. Also: potency is read from the fitted curve at half-maximal effect. Summed up: as §4
The nature of experiment [8]: A CellTox Green Cytotoxicity Assay to monitor cytotoxicity in HepG2 cells - 40 hour (AID 1224879). Also: nearly all actives have a fitted effect of over 40% in size. Also: potency is read from the fitted curve at half-maximal effect. The gist of the method:
as §4

Experiment [9] is described as follows: qHTS RealTime-Glo MT Cell Viability Assay in HEK293 cells - 0 hour (AID 1224880). Also: top concentration of the series differs between compounds; nearly all actives have a fitted effect of over 45% in size. The gist of the method: as §2
The nature of experiment [10]: A CellTox Green Cytotoxicity Assay to monitor cytotoxicity in HEK293 cells - 32 hour (AID 1224881). Also: nearly all actives have a fitted effect of over 40% in size. Also: potency is read from the fitted curve at half-maximal effect. The gist of the method:
as §3

Experiment [11] is described as follows: A CellTox Green Cytotoxicity Assay to monitor cytotoxicity in HepG2 cells - 0 hour (AID 1224882). Also: nearly all actives have a fitted effect of over 35% in size. The gist of the method:
as §4

Experiment [12] is described as follows: A CellTox Green Cytotoxicity Assay to monitor cytotoxicity in HepG2 cells - 32 hour (AID 1224883). Also: nearly all actives have a fitted effect of over 50% in size. Also: potency is read from the fitted curve at half-maximal effect. Summed up: as §4
Experiment [13] can be described thus: A CellTox Green Cytotoxicity Assay to monitor cytotoxicity in HEK293 cells - 8 hour (AID 1224884). Also: nearly all actives have a fitted effect of over 35% in size. Also: potency is read from the fitted curve at half-maximal effect. Summed up:
as §3

The nature of experiment [14]: qHTS RealTime-Glo MT Cell Viability Assay in HepG2 cells - 16 hour (AID 1224885). Also: nearly all actives have a fitted effect of over 50% in size. Also: potency is read from the fitted curve at half-maximal effect. The gist of the method:
as §5

Experiment [15] in a line: qHTS RealTime-Glo MT Cell Viability Assay in HEK293 cells - 24 hour (AID 1224886). Also: nearly all actives have a fitted effect of over 50% in size. Also: potency is read from the fitted curve at half-maximal effect. Summed up: as §1
The nature of experiment [16]: qHTS RealTime-Glo MT Cell Viability Assay in HEK293 cells - 8 hour (AID 1224887). Also: nearly all actives have a fitted effect of over 50% in size. Also: potency is read from the fitted curve at half-maximal effect. Summed up: as §2
Experiment [17] in a line: A CellTox Green Cytotoxicity Assay to monitor cytotoxicity in HEK293 cells - 16 hour (AID 1224888). Also: nearly all actives have a fitted effect of over 35% in size. Also: potency is read from the fitted curve at half-maximal effect. Summed up: as §3
Experiment [18] in a line: qHTS RealTime-Glo MT Cell Viability Assay in HepG2 cells - 0 hour (AID 1224889). Also: nearly all actives have a fitted effect of over 50% in size. Summed up: as §5
The nature of experiment [19]: A CellTox Green Cytotoxicity Assay to monitor cytotoxicity in HepG2 cells - 8 hour (AID 1224890). Also: nearly all actives have a fitted effect of over 45% in size. Also: potency is read from the fitted curve at half-maximal effect. Summed up: as §4
A short description of experiment [20]: qHTS assay to identify small molecule antagonists of the estrogen receptor alpha (ER-alpha) signaling pathway using the BG1 cell line in the presence of 0.1 nM 17-beta-estradiol - cell viability counter screen (AID 1259241). Also: nearly all actives have a fitted effect of over 40% in size. Also: potency is read from the fitted curve at half-maximal effect. The gist of the method:
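The cell line endogenously expresses full-length ER-alpha and carries four EREs driving luciferase. Cells are cultured 5 days hormone-free, treated 22 hr with compounds and 0.1 nM estradiol, then viability is read by fluorescence.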

Each structure is given as a SMILES string. Where “and” joins values, the source holds several entries; their conditions need not be identical. Identical values can stand only once. Unmarked numbers belong to inactive results. Results filed as inconclusive are left out. Calls of active or inactive are those of the source. Calls follow the shape of the dose curve; as a rule, active = well fitted curve in the direction sought with a large enough effect in the repeat runs; inconclusive = weak or mixed curves; inactive = no such curve, though single readings can be large; an effect the other way counts as inactive or inconclusive.
% is scaled to controls: 0 for no effect and ±100 for the full control effect.

`OC1(c2ccc(Cl)c(C(F)(F)F)c2)CCN(CCCC(c2ccc(F)cc2)c2ccc(F)cc2)CC1`: the Potency in experiment [1] was 9.52 µM (active); in experiment [2], 21.3 µM (active); in [3], 9.52 µM (active); in experiment [4], 23.9 µM (active); in [5], 10.7 µM (active); in experiment [6], 8.49 µM (active). In addition, the Potency was 9.52 µM (active) in [7]; 6.74 µM (active) in [8]; 23.9 µM (active) in [10]; 8.49 µM (active) in experiment [12]; 21.3 µM (active) in experiment [13]; 10.7 µM (active) in [14]. Also, the Potency in experiment [15] was 9.52 µM (active); in experiment [16] it was 19 µM (active); in experiment [17] it was 23.9 µM (active); in experiment [19], 19 µM (active); in experiment [20], 33.5 µM (active). In addition, the Potency result in [9], in experiment [11] and in [18] was “inactive” each time.

`Nc1ccc2cc(S(=O)(=O)O)cc(O)c2c1N=Nc1ccccc1C(F)(F)F`: the Potency entry in experiment [1], in [2], in [4], in experiment [5], in experiment [6] and in experiment [7] was “inactive” in each case. For the same compound, the Potency entry in [8], in experiment [9], in experiment [10], in experiment [11], in experiment [12] and in experiment [13] was “inactive” in each case. For the same compound, the Potency entry in [14], in [15], in experiment [16], in experiment [17], in experiment [18] and in [19] was “inactive” throughout. In experiment [3], the max response was 0.853%. Also, the Potency in [20] was 30.6 µM (active).

Turning to `C/C=C(\C)C(=O)OCc1ccccc1`, the Potency result in experiment [1], in [2], in [4], in [5], in experiment [6] and in experiment [7] was “inactive” in each case. For the same compound, the Potency result in experiment [8], in experiment [9], in [10], in experiment [11], in experiment [12] and in experiment [14] was “inactive” in each case. In addition, the Potency entry in [15], in experiment [16], in [17], in experiment [18], in [19] and in experiment [20] was “inactive” in each case. In experiment [3], the max response is -2.09%.

For the compound `COC(=O)c1cc(Cl)ccc1OC`, the Potency entry in experiment [1], in experiment [2], in [4], in experiment [5], in experiment [6] and in [7] was “inactive” in each case. The Potency result in experiment [8], in experiment [9], in experiment [10], in experiment [11], in experiment [12] and in [13] was “inactive” in each case. For the same compound, the Potency result in [14], in experiment [15], in experiment [16], in experiment [17], in experiment [18] and in experiment [19] was “inactive” in each case. Moreover, the max response in experiment [3] is 6.18%.

Take `Clc1ccc2n[nH]nc2c1`: the Potency entry in experiment [1], in [2], in [4], in experiment [5], in experiment [6] and in experiment [7] was “inactive” each time. Besides, the Potency entry in experiment [8], in experiment [9], in experiment [10], in experiment [11], in experiment [12] and in experiment [13] was “inactive” throughout. The Potency entry in [14], in experiment [15], in experiment [16], in [17], in experiment [19] and in experiment [20] was “inactive” in each case. The max response in [3] was 4.16%.

Consider `O=C(c1ccc(O)cc1O)c1ccc(O)cc1O`, for which the Potency entry in [1], in experiment [2], in [4], in experiment [5], in experiment [6] and in experiment [7] was “inactive” each time. Further, the Potency entry in experiment [8], in [9], in experiment [10], in experiment [11], in experiment [13] and in experiment [14] was “inactive” throughout. The Potency result in experiment [15], in [16], in [17], in experiment [18], in [19] and in experiment [20] was “inactive” in each case. The max response in experiment [3] is -12.9% and -13.9%.

Regarding `NC(=O)NS(=O)(=O)c1ccc(N)cc1`, the Potency entry in experiment [1], in experiment [2], in [4], in experiment [5], in experiment [6] and in experiment [7] was “inactive” each time. Further, the Potency result in experiment [8], in [9], in [10], in experiment [11], in [13] and in experiment [14] was “inactive” in each case. For the same compound, the Potency result in [15], in [16], in experiment [17], in [18], in experiment [19] and in experiment [20] was “inactive” each time. The max response in [3] was 2.7%.

Regarding `N#CC1(c2ccc(F)cc2)CCC(=O)CC1`, the Potency result in experiment [1], in experiment [2], in [4], in experiment [5], in experiment [6] and in [7] was “inactive” throughout. Further, the Potency result in experiment [8], in experiment [9], in experiment [10], in experiment [11], in experiment [12] and in experiment [13] was “inactive” in each case. Moreover, the Potency entry in experiment [14], in [15], in experiment [16], in experiment [17], in experiment [18] and in experiment [19] was “inactive” each time. In [20], the Potency result was “inactive”. The max response in [3] was 6.72%.

In the case of `CCCCN(CCCC)C(=O)N(CCCC)CCCC`, the Potency result in experiment [1], in experiment [2], in experiment [4], in [5], in [6] and in experiment [7] was “inactive” throughout. In addition, the Potency result in experiment [8], in [9], in experiment [10], in [11], in experiment [13] and in [14] was “inactive” in each case. The Potency entry in experiment [15], in experiment [16], in [17], in experiment [18], in [19] and in experiment [20] was “inactive” in each case. In addition, in [3], the max response was -2.17%.

Take `Nc1cc(C(F)(F)F)ccc1S`: the Potency result in [1], in experiment [2], in [4], in [5], in experiment [6] and in experiment [7] was “inactive” each time. Besides, the Potency entry in experiment [8], in [9], in [10], in experiment [11], in experiment [12] and in [13] was “inactive” each time. In addition, the Potency result in experiment [14], in experiment [15], in experiment [16], in experiment [17], in [18] and in experiment [19] was “inactive” in each case. Moreover, the Potency result in experiment [20] was “inactive”. Further, in [3], the max response is 3.21%.

Take `Cc1c(C)c2c(c(C)c1O)CCC(C)(COc1ccc(CC3SC(=O)NC3=O)cc1)O2` (stereo not drawn): the Potency in [1], in [3] and in experiment [15] was 43.6 µM (active) each time. Further, the Potency entry in [2], in experiment [4], in [5], in experiment [6], in experiment [7] and in experiment [8] was “inactive” throughout. Besides, the Potency result in experiment [9], in experiment [10], in [11], in [12], in experiment [13] and in experiment [14] was “inactive” in each case. Moreover, the Potency entry in [17], in [18], in experiment [19] and in experiment [20] was “inactive” in each case.

These data come from PubChem BioAssay (Tox21).
